Laboratory results from the OligoGym collection.

Each sequence was assayed against SLC26A5 (assay: pooled miR-30 sensor sort-seq; sequence = guide strand). Conditions: shRNA.
Note: reference of the scale not given here.

Row | Sequence | sensor-assay potency score (higher = more potent)
1 | TTTCCAAGGACTTTGTAGCTTG | -0.312
2 | TTGTGTGTAGTCTTTCCTGGAG | -0.0771
3 | TTGCATAGTAAATTGGTGCATT | -0.361
4 | TAACATTCTGCAACACAGCAAC | -0.753
5 | TTAATGAGGCCAAACAACCTGC | -0.462
6 | TTCTGCAACACAGCAACTGTAC | -0.438
7 | TTTCGTTTTAATGCATTGCTAT | -0.563
8 | TATCATCTGGTACTAATCGAAC | -1.32
9 | TATACAAGTCGCTATTTGCATA | -1.73
10 | TAAATCTTTGCATTTCCTCAGG | -0.693
11 | TAGTCTTTCCTGGAGGACCGGA | -0.913
12 | TTGTCCTTTGTGTGTAGTCTTT | -0.811

Each sequence was assayed against SLC26A8 in the same assay as above. Conditions: shRNA.

Row | Sequence | sensor-assay potency score (higher = more potent)
13 | TTGAGCTTCATCTCTTTGGAGA | -0.991
14 | TTAGGTAGTAAACATTTACAAA | -1.21
15 | TTTACAAATGTAATTGAGCTGC | -0.345
16 | TTGATTTTTCTGAGACACGGAC | -0.723
17 | TAGTCCTAGCAATAGCACCAGT | -1.08
18 | TTTATTTTCAAATCGCTCTGTG | 0.487
19 | TTATCCTGGATAATAGTCCTAG | -0.541
20 | AATCGATACATACACATCCATT | -1.59
21 | TGAATTGTCATTCTTGTCTGTT | -0.0701
22 | TAATCGATACATACACATCCAT | -0.25
23 | TTGAATTGTCATTCTTGTCTGT | 0.809
24 | TTTTATATCTTGAATTGTCATT | -1.25

What follows are sequences tested against SLC27A5 in the same assay as above. Conditions: shRNA.

Row | Sequence | sensor-assay potency score (higher = more potent)
25 | TTGTCCAGTACAAACAGAGGGT | -0.338
26 | TAAACCACATCATCAGCTGTGG | -0.167
27 | TAGTCCATTGCCCATTGCCAGG | -1.83
28 | TTGTAGTAAACGTCGCCCGATT | -1.15
29 | TTGCAAGAAGTCCACCTGCGAC | -1.49
30 | TATTCTGCCACTGCTACAGGGC | -0.565
31 | TATGTGTCCGGTCCTCTGGTTG | -1.24
32 | TTCATCAGTTTGAACGTGCTGG | 0.535
33 | TACAGGATCACTGTCACGCCAT | -0.0663
34 | TTGACTAAGCCCATGTTGCCTT | -0.405
35 | TGTTGTAGTAAACGTCGCCCGA | -0.779
36 | TAGTTGACTAAGCCCATGTTGC | -0.878

These sequences were tested against SLC28A2 in the same assay as above. Conditions: shRNA.

Row | Sequence | sensor-assay potency score (higher = more potent)
37 | ATCTTCTTGAACAATCTGGCGT | -0.838
38 | TTGAACAATCTGGCGTGTGTTT | -0.953
39 | TTGGTGAAACTTGTGTTTGGGA | -0.24
40 | ATAGTGATTTGTAAAAACCAGG | -0.831
